This excerpt belongs to a sample that is enriched for hits.
PD-1 reversal: reversal of PD-1 mediated T-cell inhibition; primary human CD4 T cells, PD-L1 beads, CellTiter-Glo 96 h; activation, % (test concentration not listed); 29,000 tested, under 10 active; AID 2316; call rule not given here
U2OS ROS induce: inducers of reactive oxygen species in cancer cells | ROS induction (% of piperlongumine), % at 10 µM | hit rate 2% among 46,000 | U2OS ROS induction, H2DCF-DA fluorescence; in the data active = ROS induction above about 79%, passing the limit was not always enough; inconclusive = no clear call, values can overlap the other calls
NOMO-1 viab: STK33 inhibitor candidate reducing NOMO-1 cell viability; NOMO-1 AML viability, CellTiter-Glo luminescence, 72 h; AID 2330; hit rate 7.5% among 37,000; inhibition, % (no concentration beside the values); in the data active = inhibition above about 80%; inconclusive = no clear call, values can overlap the other calls
Of the large screens only hits and unclear results are named; the others gave an inactive call.

CS(=NC(=O)Nc1ccc(Cl)cc1)c1sc(Cl)c2c1C(=O)CCC2 (centres undefined)	NOMO-1 viab 116
CCOC(NC(=O)Nc1ccc(Br)cc1)(C(F)(F)F)C(F)(F)F	NOMO-1 viab 108
COc1cc2c(cc1OC)[C@@H]1C(=O)c3ccc4c(c3O[C@@H]1CO2)CCC(C)(C)O4	none (no result: PD-1 reversal)
CC(C)(C)c1ccc(O)c(C(=O)Oc2ccccc2)c1	none (no result: PD-1 reversal, NOMO-1 viab)
Clc1cccc(CNc2ccc3nnc(-c4ccccc4)n3n2)c1	none (no result: PD-1 reversal, NOMO-1 viab)
C[C@H](CO)N1C[C@H](C)[C@H](CN(C)Cc2ccc(-c3ccccc3)cc2)Oc2ccc(NC(=O)Nc3cccc4ccccc34)cc2CC1=O	none
COc1cc(NC(=O)c2ccc(CSC3CCCCC3)cc2)cc(OC)c1OC	U2OS ROS induce 135 (no result: PD-1 reversal, NOMO-1 viab)
CCOC(=O)c1oc2nc(-c3ccco3)cc(-c3ccco3)c2c1N	none
C[C@H](CO)N1C[C@H](C)[C@H](CN(C)Cc2ccc(Cl)c(Cl)c2)Oc2ccc(NC(=O)CCCCCC(=O)Nc3ccccc3N)cc2C1=O	NOMO-1 viab 132.6
C[C@H]1CN([C@@H](C)CO)C(=O)c2cc(NC(=O)Nc3ccc(C(F)(F)F)cc3)ccc2O[C@@H]1CN(C)Cc1ccc(-c2ccccc2)cc1	NOMO-1 viab 107
COC(=O)[C@H](Cc1ccc(O)cc1)NC(=O)c1cccc(Cl)c1	NOMO-1 viab 110.4
NNC(=O)Cn1nnc(N2CCCC2)n1	none
COc1ccc(C2C(C(=O)Nc3cc(OC)c(Cl)cc3OC)=C(C)Nc3ncnn32)c(OC)c1 (centres undefined)	U2OS ROS induce 136
CCOC(=O)C1CCN(C(c2cccc(Cl)c2)c2c(NC(C)=O)sc3c2CCCC3)CC1 (centres undefined)	NOMO-1 viab 109.1
Cc1cccc(Cn2c(SCc3ccc(C(=O)NCCN4CCCC4)cc3)nc3ccncc32)c1	none (no result: PD-1 reversal, NOMO-1 viab)
COC(=O)C1=C2C(=O)c3c(O)cc(CO)cc3OC2C(O)C=C1 (centres undefined)	U2OS ROS induce 146, NOMO-1 viab 108
CCC1(C)Cc2nc3nc(SCC(=O)c4ccccc4)n(Cc4ccccc4)c(=O)c3cc2CO1 (centres undefined)	none (no result: PD-1 reversal, NOMO-1 viab)
O=C1CC(c2cccs2)SC(N(c2ccccc2)c2ccccc2)=N1 (centres undefined)	none (no result: PD-1 reversal, NOMO-1 viab)
COC(=O)CCCCCCC(=O)N/N=C/c1ccc([N+](=O)[O-])s1	none (no result: PD-1 reversal, NOMO-1 viab)
COc1ccc(-c2nc(CNS(=O)(=O)c3ccc(NC(C)=O)cc3)cs2)cc1	none (no result: PD-1 reversal, NOMO-1 viab)
COc1ccc(CN(C)C[C@@H]2Oc3ccc(NC(=O)Nc4ccc(C(F)(F)F)cc4)cc3CC(=O)N([C@H](C)CO)C[C@H]2C)cc1	none
C[C@H]1CN([C@@H](C)CO)C(=O)c2cccc(NC(=O)Nc3ccc4c(c3)OCO4)c2O[C@H]1CN(C)Cc1ccc2c(c1)OCO2	none
C[C@@H]1CCCCO[C@H](CN(C)Cc2ccc(Cl)c(Cl)c2)[C@@H](C)CN([C@H](C)CO)C(=O)c2cc(NC(=O)Cc3ccccc3)ccc2O1	none
C[C@@H]1CN([C@H](C)CO)C(=O)c2cccc(NC(=O)c3ccc(-c4nccs4)cc3)c2O[C@@H]1CN(C)Cc1ccccc1	none
CC(C)NC(=O)Nc1ccc2c(c1)CC(=O)N([C@@H](C)CO)C[C@@H](C)[C@@H](CN(C)S(=O)(=O)c1ccc(Cl)cc1)O2	none
C=CCNC(=O)[C@@H]1[C@H]2C(=O)O[C@H](c3ccccc3)[C@H](c3ccccc3)N2[C@H](c2ccc(OCCO)cc2)[C@@]12C(=O)N(C(=O)OCCOC)c1ccc(C#CCC(C(=O)OC)C(=O)OC)cc12	U2OS ROS induce 132 (no result: PD-1 reversal, NOMO-1 viab)
C[C@H]1CN([C@@H](C)CO)C(=O)Cc2cc(NC(=O)NC3CCCCC3)ccc2O[C@H]1CN(C)S(=O)(=O)c1ccc(Cl)cc1	U2OS ROS induce 130, NOMO-1 viab 128
C[C@H]1CN([C@@H](C)CO)C(=O)c2cc(NC(=O)Nc3ccc(C(F)(F)F)cc3)ccc2O[C@H]1CN(C)Cc1ccc(-c2ccccc2)cc1	NOMO-1 viab 117
CN(C)CCNC(=O)c1ccc2c(=O)n(Cc3ccc4c(c3)OCO4)c(=S)[nH]c2c1	none (no result: PD-1 reversal, NOMO-1 viab)
O=S(=O)(c1cccc2cccnc12)N1CCN(Cc2cccc(OCCO)c2)CC1	none (no result: PD-1 reversal, NOMO-1 viab)
O=C1O[C@H](c2ccccc2)[C@H](c2ccccc2)N2[C@H]1[C@@H](C(=O)O)[C@]1(C(=O)Nc3ccccc31)[C@H]2c1ccccc1OCCO	none (no result: PD-1 reversal, NOMO-1 viab)
Cc1cc(N2C(=O)CCC2=O)no1	none (no result: PD-1 reversal, NOMO-1 viab)
C[C@H]1CN([C@@H](C)CO)C(=O)c2cccc(NC(=O)Nc3ccc4c(c3)OCO4)c2O[C@H]1CN(C)Cc1ccc(-c2ccccc2)cc1	U2OS ROS induce 102.0
C[C@H](CO)N1C[C@H](C)[C@H](CN(C)S(=O)(=O)c2ccc(Cl)cc2)Oc2c(NC(=O)CCCCCC(=O)Nc3ccccc3N)cccc2C1=O	U2OS ROS induce inconclusive, NOMO-1 viab 119.3
Cc1ccc(OCc2nn(C)c3ccccc23)cc1	none (no result: PD-1 reversal, NOMO-1 viab)
Cc1c(/C=C/c2ccc(Cl)cc2Cl)c(=O)n(-c2ccccc2)n1C	none
COCc1cc(C)nc2sc3c(=O)n(Cc4ccccc4)nnc3c12	none (no result: PD-1 reversal, NOMO-1 viab)
Cc1ccc(S(=O)(=O)Nc2ccc3c(c2)CC(=O)N([C@H](C)CO)C[C@@H](C)[C@H](CN(C)Cc2ccc(Oc4ccccc4)cc2)O3)cc1	NOMO-1 viab inconclusive
CCCCN(Cc1cc2cccc(C)c2[nH]c1=O)S(=O)(=O)c1ccccc1	none (no result: PD-1 reversal, NOMO-1 viab)
CC1(C)CC[C@]2(C(=O)O)CC[C@]3(C)C(=CCC4[C@@]5(C)CC[C@H](O[C@@H]6O[C@H](CO)[C@@H](O)[C@H](O)[C@H]6O)[C@@](C)(CO)C5CC[C@]43C)[C@@H]2C1 (some centres undefined)	none (no result: PD-1 reversal, NOMO-1 viab)
Cc1noc(C)c1NC(=O)Nc1cccc2c1O[C@H](CN(C)Cc1ccc(-c3ccccc3)cc1)[C@@H](C)CN([C@H](C)CO)C2=O	NOMO-1 viab 111.1
C[C@H]1CN([C@@H](C)CO)C(=O)Cc2cc(NC(=O)Nc3ccccc3)ccc2O[C@@H]1CN(C)Cc1ccc(Oc2ccccc2)cc1	none
COc1ccc(-n2c(=O)c(C#N)cc3c(=O)n4ccccc4nc32)cc1Cl	none (no result: PD-1 reversal, NOMO-1 viab)
Cc1cccc(OCC(=O)Nc2cc(-c3nc4cc(Cl)ccc4o3)ccc2C)c1	NOMO-1 viab 103
Cc1ccc2oc(-c3ccc(Cl)c(NC(=O)COc4ccc(C)c(C)c4)c3)nc2c1	none
C[C@@H]1CN([C@H](C)CO)C(=O)c2cccc(NC(=O)c3cnccn3)c2O[C@H]1CN(C)Cc1ccc(C(=O)Nc2ccccc2N)cc1	NOMO-1 viab inconclusive
C=C1C(=O)O[C@@H]2C[C@H](C)[C@@]3(O)C[C@H](O)[C@@](C)(C[C@@H](OC(=O)C(C)C)[C@@H]12)O3	NOMO-1 viab 118.6
CCOC(=O)c1c(NC(=O)Nc2ccc(Cl)c(Cl)c2)sc(C)c1C	none (no result: PD-1 reversal, NOMO-1 viab)
CN(Cc1ccccc1)S(=O)(=O)c1ccc(C(=O)Nc2nc3ccc4ccccc4c3s2)cc1	none (no result: PD-1 reversal, NOMO-1 viab)
C[C@@H]1CN([C@H](C)CO)C(=O)c2cccc(NC(=O)c3ccc(-c4nccs4)cc3)c2O[C@H]1CN(C)Cc1ccc(C(=O)Nc2ccccc2N)cc1	U2OS ROS induce 95, NOMO-1 viab 128
Oc1ccc(Br)cc1C=NCC12CCC3CC(CC(C3)C1)C2	NOMO-1 viab 89.6
CC(C)CNC(=O)C1CCN(C(=O)c2ccc(F)cc2)CC1	none (no result: PD-1 reversal, NOMO-1 viab)
O=C(c1cc2ccccc2c(=O)o1)N1CCN(C(c2ccccc2)c2ccccc2)CC1	none (no result: PD-1 reversal, NOMO-1 viab)
O=S(=O)(NC1CCCc2ccccc21)c1ccccc1 (centres undefined)	none (no result: PD-1 reversal, NOMO-1 viab)
Cc1ccc(S(=O)(=O)Nc2ccc3c(c2)CC(=O)N([C@@H](C)CO)C[C@H](C)[C@H](CN(C)Cc2ccc(Cl)c(Cl)c2)O3)cc1	none
C[C@H]1CN([C@@H](C)CO)C(=O)c2cccc(NC(=O)c3ccc(-c4nccs4)cc3)c2O[C@@H]1CN(C)Cc1ccc(C(=O)Nc2ccccc2N)cc1	U2OS ROS induce 159, NOMO-1 viab 124
COc1ccc2[nH]c(C)c(CCNS(=O)(=O)c3c(C)[nH]c(=O)[nH]c3=O)c2c1	none (no result: PD-1 reversal, NOMO-1 viab)
C[C@H](CO)N1C[C@H](C)[C@H](CN(C)Cc2cccc(C(F)(F)F)c2)Oc2ncc(-c3cc4ccccc4o3)cc2C1=O	U2OS ROS induce 248 (no result: PD-1 reversal, NOMO-1 viab)
O=C(CN1C(=O)C2C3C=CC(C3)C2C1=O)Nc1nnc(C(F)(F)F)s1 (centres undefined)	none (no result: PD-1 reversal, NOMO-1 viab)
COC(=O)C1=NNC2(C)C(=O)N(c3ccccc3)C(=O)C12 (centres undefined)	none (no result: PD-1 reversal, NOMO-1 viab)

Bioassay records as filed in PubChem BioAssay.
